Experimental data reported in PubChem BioAssay (NCATS).
The source made the active and inactive calls. How the calls were made is not given here.

What was measured:
[1] = Immunotoxin (HA22) sensitization/mitigation study. Vehicle arm (PBS) (AID 1159510)
[2] = Immunotoxin (SS1P) sensitization/mitigation study. Vehicle arm (DMEM) (AID 1159513)
Potency means the concentration at half of the fitted maximal effect.

Compound	Potency [1]	Potency [2]
CN(c1ncccc1CNc1nc(Nc2ccc3c(c2)CC(=O)N3)ncc1C(F)(F)F)S(C)(=O)=O	1480 nM (active)	2960 nM (active)
c1cc(-c2cnn3cc(-c4ccc(OCCN5CCCCC5)cc4)cnc23)ccn1	2640 nM (active)	16600 nM (active)
Nc1ccc(C(=O)c2cc3c(ccc4ccccc43)[nH]2)cc1	743 nM (active)	1180 nM (active)
O=C(C=Cc1cccc(S(=O)(=O)Nc2ccccc2)c1)NO	264 nM (active)	833 nM (active)
CC(NCc1ccc2c(c1)nc(NC(=O)c1ccc(-c3cn[nH]c3)s1)n2CC(C)(C)O)C(C)(C)C (stereo not given)	46.9 nM (active)	41.8 nM (active)
Cc1nc(N)sc1-c1ccnc(Nc2ccc(N3CCOCC3)cc2)n1	5900 nM (active)	18700 nM (active)
Cc1cc(Nc2cc(N3CCN(C)CC3)nc(Sc3ccc(NC(=O)C4CC4)cc3)n2)n[nH]1	7430 nM (active)	18700 nM (active)
COc1c(C)cnc(Cn2cnc3c(Cl)nc(N)nc32)c1C	18.7 nM (active)	10.5 nM (active)
COCCNCCCn1c(C(=O)CF)c(-c2ccc(C)cc2)c2c(N)ncnc21	inactive	inactive
CCOC(=O)C1=C[C@@]2(CC)CCCN3CCc4c(n1c1ccccc41)[C@H]32	inactive	inactive
Cc1nc2cnc3ccc(C#Cc4cccnc4)cc3c2n1-c1ccc(C(C)(C)C#N)cc1	1870 nM (active)	132 nM (active)
NC(=O)c1ccc(-c2nc(-c3ccc4c(c3)OCO4)c(-c3ccccn3)[nH]2)cc1	inactive	inactive
CS(=O)(=O)Oc1ccc2c(NC(N)=O)c(C(=O)c3ccc(Cl)cc3Cl)oc2c1	inactive	inactive
c1ccc(-c2nn3c(c2-c2ccnc4cc(OCCN5CCOCC5)ccc24)CCC3)nc1	26400 nM (active)	inactive
CN(C)CCCN=c1c2ccccc2n(C)c2[nH]c(=O)n(C)c(=O)c12	7430 nM (active)	7430 nM (active)
CCC1(Cc2ccc(N)cc2)CCC(=O)NC1=O (stereo not given)	inactive	inactive
CCOc1cc2ncc(C#N)c(Nc3ccc(OCc4ccccn4)c(Cl)c3)c2cc1NC(=O)/C=C/CN(C)C	4690 nM (active)	935 nM (active)
COC(=O)c1ccc2c(C(=Nc3ccc(N(C)C(=O)CN4CCN(C)CC4)cc3)c3ccccc3)c(O)[nH]c2c1	209 nM (active)	1180 nM (active)
O=C(Nc1cc(C(F)(F)F)cc(C(F)(F)F)c1)c1cc(Cl)ccc1O	166 nM (active)	66.2 nM (active)
COc1cc(Oc2ccnc3cc(OC)c(OC)cc23)ccc1NC(=O)NC(C)c1nccs1 (stereo not given)	16600 nM (active)	20900 nM (active)
Nc1cc(C(F)(F)F)c(-c2cc(N3CCOCC3)nc(N3CCOCC3)n2)cn1	1050 nM (active)	935 nM (active)
CC(C)CC(=O)Nc1n[nH]c2c1CN(C(=O)C1CCN(C)CC1)C2(C)C	52.6 nM (active)	264 nM (active)
Cc1cc(Nc2cc(N3CCN(C)CC3)nc(C=Cc3ccccc3)n2)n[nH]1	1320 nM (active)	833 nM (active)

Compound	Potency [1]	Potency [2]
C=CC(=O)Nc1cccc(Oc2nc(Nc3ccc(N4CCN(C)CC4)cc3OC)ncc2Cl)c1	16600 nM (active)	23500 nM (active)
NC(=O)Nc1cc(-c2cccc(F)c2)sc1C(=O)N[C@H]1CCCNC1	105 nM (active)	590 nM (active)
CN(C)C(=O)c1ccc(S(=O)(=O)c2ccc(NC(=O)[C@@](C)(O)C(F)(F)F)c(Cl)c2)cc1	1660 nM (active)	inactive
O=C(O)CC/C=C\CC[C@H]1[C@@H](N2CCCCC2)[C@@H](O)C[C@@H]1OCc1ccc(-c2ccccc2)cc1	inactive	inactive
COc1ccc(-c2oc3cc(OC)ccc3c2C(=O)c2ccc(C#N)cc2)cc1	inactive	inactive
CCC1(O)CC2CN(CCc3c([nH]c4ccccc34)[C@@](C(=O)OC)(c3cc4c(cc3OC)N(C=O)[C@H]3[C@](O)(C(=O)OC)[C@H](OC(C)=O)[C@]5(CC)C=CCN6CC[C@]43[C@@H]65)C2)C1 (stereo not given in full)	1.7 nM (active)	3.3 nM (active)
Oc1cccc(-c2nc(N3CCOCC3)c3oc4ncccc4c3n2)c1	264 nM (active)	93.5 nM (active)
CC(C)C(=O)Nc1ncc(-c2cc(C(F)F)nn2-c2c(Cl)cccc2Cl)s1	11800 nM (active)	18700 nM (active)
Nc1ccc(-c2ccc3ncc4ccc(=O)n(-c5cccc(C(F)(F)F)c5)c4c3c2)cn1	18.7 nM (active)	52.6 nM (active)
CC1=C(CO)C(=O)O[C@@H]([C@@H](C)[C@H]2CC[C@H]3[C@@H]4C[C@H]5O[C@]56[C@@H](O)C=CC(=O)[C@]6(C)[C@@H]4CC[C@]23C)C1	74.3 nM (active)	3720 nM (active)
CN1CCC(CNc2ccc3ncc(-c4cccc(OC(F)(F)F)c4)n3n2)CC1	20900 nM (active)	16600 nM (active)
CC(C)(C)c1cnc(CSc2cnc(NC(=O)C3CCNCC3)s2)o1	33.2 nM (active)	52.6 nM (active)
CNc1nccc(-c2cccnc2Oc2cc(C(=O)Nc3cccc(C(F)(F)F)c3)ccc2C)n1	14800 nM (active)	23500 nM (active)
O=C(C=Cc1ccc(/C=C/C(=O)Nc2ccc(C3=NCCN3)cc2)cc1)Nc1ccc(C2=NCCN2)cc1	inactive	inactive
C[C@@]12O[C@@H](C[C@]1(O)CO)n1c3ccccc3c3c4c(c5c6ccccc6n2c5c31)CNC4=O	209 nM (active)	29.6 nM (active)
COc1cc2ncnc(Nc3ccc(F)c(Cl)c3)c2cc1NC(=O)C=CCN1CCCCC1	9350 nM (active)	18700 nM (active)
NC(=O)Nc1cc(-c2ccc(CN3CCOCC3)c(F)c2)sc1C(=O)N[C@H]1CCCNC1	41.8 nM (active)	209 nM (active)
CN(C)c1ccc(C2Nc3ccc4ccccc4c3C3=C2C(=O)CC(C)(C)C3)cc1Br (stereo not given)	11800 nM (active)	18700 nM (active)
COc1nc(-c2ccc3c(c2)OCO3)n(-c2ccc(NC(=O)CSc3ccccc3)cc2)n1	20900 nM (active)	inactive
CC(C)[C@H](CO)Nc1nc(Nc2ccc(C(=O)O)c(Cl)c2)c2ncn(C(C)C)c2n1	inactive	inactive
CC(C)(C(=O)NCC(F)(F)C(F)(F)F)C(=O)N[C@@H]1C(=O)Nc2ccccc2-c2ccccc21	inactive	inactive
CCOc1ccn(-c2ccc(F)cc2)c(=O)c1C(=O)Nc1ccc(Oc2ccnc(N)c2Cl)c(F)c1	18700 nM (active)	23500 nM (active)
